The values below come from PubChem BioAssay (NCI).

The panel holds about 83,000 compounds, 20% with a hit somewhere; the sample as a whole holds those more often.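 Treatment: one concentration, 48 hours, 96-well format. Scoring: percent growth, with anything below 10 considered active.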 Unmarked numbers belong to inactive results. Activity calls are given as the source filed them.

Some test systems named below: DU-145 prostate; K-562 leukemia; MALME-3M melanoma; MDA-MB-231 breast; RXF 393 renal; SF-268 CNS; SF-295 CNS; SF-539 CNS; UACC-257 melanoma; M14 melanoma.
Test in all cases: NCI-60 one-dose screen, 48 h (100 = growth as untreated, 0 = no growth, -100 = all killed)
What all share (details): 10 µM

Turning to `Cc1cc(C)c(CC(=O)O)c(C)c1`, the growth in the assay on DU-145 prostate is 101%; in the assay on K-562 leukemia, 95.2%; in the assay on MALME-3M melanoma, 97.8%; in the assay on MDA-MB-231 breast, 120%; with RXF 393 renal, 123%; with SF-268 CNS, 98.6%. For the same molecule, the growth is 102% in the assay on SF-295 CNS, 108% with SF-539 CNS, 106% in the assay on UACC-257 melanoma and 98.9% in the assay with M14 melanoma.
As for `CCCC(C)OCC(=O)O` (stereo not given), the growth in the assay on DU-145 prostate was 106%; with K-562 leukemia, 112%; in the assay on MALME-3M melanoma, 90.7%; in the assay on MDA-MB-231 breast, 105%; in the assay on RXF 393 renal, 96.4%; in the assay with SF-268 CNS it was 99.2%. Further, the growth in the assay with SF-295 CNS was 98.5%; with SF-539 CNS, 102%; with UACC-257 melanoma it was 90.2%; with M14 melanoma, 106%.
Turning to `Cc1ccc(CCCC(=O)O)c(C)c1`, the growth in the assay with DU-145 prostate was 107%; in the assay on K-562 leukemia, 97.8%; in the assay with MALME-3M melanoma it was 105%; in the assay on MDA-MB-231 breast it was 108%; in the assay with RXF 393 renal it was 100%; with SF-268 CNS, 104%. The growth is 98.5% with SF-295 CNS, 96.5% in the assay with SF-539 CNS and 107% in the assay with M14 melanoma.
Regarding `O=C(Nc1ccccc1C(=O)NCC1CC1)c1cccs1`, the growth with DU-145 prostate was 118%; in the assay with K-562 leukemia it was 103%; in the assay with MALME-3M melanoma, 131%; with MDA-MB-231 breast it was 97.1%; in the assay on RXF 393 renal it was 98.9%; with SF-268 CNS, 113%. The growth in the assay with SF-295 CNS is 86.5%; with SF-539 CNS, 101%; in the assay with M14 melanoma it was 103%.
Take `O=C(NCc1ccco1)Nc1c(Cl)cc(Cl)cc1Cl`: the growth in the assay with DU-145 prostate was 113%; in the assay with K-562 leukemia, 106%; in the assay with MALME-3M melanoma it was 97.3%; with MDA-MB-231 breast it was 101%; in the assay with RXF 393 renal, 107%; in the assay on SF-268 CNS it was 104%. The growth is 93.5% in the assay on SF-295 CNS, 94.7% with SF-539 CNS and 99.3% with M14 melanoma.
For `O=C1OC(c2ccc(F)cc2)CC1CN1CCOCC1` (stereo not given), the growth was 106% in the assay on DU-145 prostate; 113% in the assay with K-562 leukemia; 95.6% with MALME-3M melanoma; 105% in the assay with MDA-MB-231 breast; 111% with RXF 393 renal; 104% in the assay with SF-268 CNS. Also, the growth in the assay on SF-295 CNS is 89.9%; in the assay with SF-539 CNS it was 96.9%; in the assay on M14 melanoma, 104%.
As for `CC(C)(N)COS(=O)(=O)O`, the growth in the assay with DU-145 prostate was 111%; in the assay on K-562 leukemia, 104%; in the assay with MALME-3M melanoma, 108%; in the assay with MDA-MB-231 breast, 93.4%; in the assay on RXF 393 renal, 110%; with SF-268 CNS it was 92.7%. Further, the figures for the growth in the assay on SF-295 CNS, with SF-539 CNS and in the assay with M14 melanoma were 101%, 99.3% and 98.1%, respectively.
For the molecule `CCCCC1C(=O)N(c2ccccc2)N(c2ccccc2)C1=O`, the growth with DU-145 prostate is 113%; in the assay on K-562 leukemia, 99.1%; in the assay on MALME-3M melanoma, 97.1%; with MDA-MB-231 breast it was 103%; in the assay on RXF 393 renal it was 116%; in the assay on SF-268 CNS, 107%. In addition, the growth with SF-295 CNS is 110%; in the assay with UACC-257 melanoma, 105%; in the assay on M14 melanoma, 98.9%.
In the case of `COc1cc(/C=C/C(=O)c2ccccc2)cc(OC)c1OC`, the growth in the assay with DU-145 prostate was 62.5%; in the assay with K-562 leukemia, 11.4%; in the assay on MALME-3M melanoma, 76.8%; in the assay on MDA-MB-231 breast, 79.1%; with RXF 393 renal, 73.2%; in the assay on SF-268 CNS, 57.9%. The growth is -24.7% (active) with SF-295 CNS, 80.8% in the assay with SF-539 CNS and 74.6% with M14 melanoma.
Turning to `O=C(O)/C=C/C(=O)NCc1ccccc1`, the growth in the assay on DU-145 prostate was 121%; in the assay with K-562 leukemia, 108%; in the assay on MALME-3M melanoma it was 99%; in the assay with MDA-MB-231 breast it was 125%; in the assay with RXF 393 renal it was 104%; in the assay with SF-268 CNS it was 110%. The growth is 98.1% in the assay on SF-295 CNS, 95.7% with SF-539 CNS and 103% with M14 melanoma.
As for `COc1ccc(/C=C/c2cccc[n+]2C)cc1`, the growth in the assay with DU-145 prostate is 111%; with K-562 leukemia it was 100%; with MALME-3M melanoma, 94.6%; in the assay on MDA-MB-231 breast, 111%; with RXF 393 renal it was 101%; in the assay with SF-268 CNS, 97.2%. Moreover, the figures for the growth with SF-295 CNS, with SF-539 CNS and in the assay on M14 melanoma were 99.1%, 103% and 103%, respectively.
Turning to `O=C(OCC(O)C1OC(c2ccccc2)OC(COC(=O)c2ccccc2)C1O)c1ccccc1` (stereo not given), the growth was 118% in the assay on DU-145 prostate; 101% in the assay on K-562 leukemia; 105% in the assay on MALME-3M melanoma; 107% in the assay on MDA-MB-231 breast; 96.3% in the assay on RXF 393 renal; 110% in the assay on SF-268 CNS. Moreover, the growth was 77.3% in the assay on SF-295 CNS, 103% with SF-539 CNS and 110% with M14 melanoma.
Regarding `COC(=O)/C=C/C(=O)NC(N)=O`, the growth in the assay on DU-145 prostate was 105%; with K-562 leukemia it was 105%; with MALME-3M melanoma, 97.4%; in the assay on MDA-MB-231 breast, 108%; in the assay with RXF 393 renal, 95.2%; in the assay with SF-268 CNS, 104%. The results for the growth in the assay with SF-295 CNS, in the assay with SF-539 CNS and in the assay on M14 melanoma were 95.2%, 96.8% and 106%, respectively.
Turning to `Cc1cc(/C=C/c2ccc3cc(N(C)C)ccc3[n+]2C)c(C)n1-c1ccccc1`, the growth in the assay on DU-145 prostate is -39.2% (active); in the assay with K-562 leukemia it was 0.995% (active); in the assay with MALME-3M melanoma it was -56.9% (active); in the assay on MDA-MB-231 breast, -18.9% (active); with RXF 393 renal, -96.2% (active); in the assay with SF-268 CNS it was -1.17% (active). Further, the figures for the growth with SF-295 CNS and in the assay with UACC-257 melanoma were -33.6% (active) and -39.5% (active), respectively.
Consider `C1CNC(C2=NCCN2)=N1`, for which the growth was 100% with DU-145 prostate; 90.4% in the assay on K-562 leukemia; 101% in the assay with MALME-3M melanoma; 107% in the assay with MDA-MB-231 breast; 113% with RXF 393 renal; 94% with SF-268 CNS. Also, the results for the growth in the assay on SF-295 CNS, in the assay on SF-539 CNS and with M14 melanoma were 101%, 98.5% and 103%, respectively.
For the molecule `O=C(Nc1ccccc1)OCCc1ccccc1`, the growth in the assay with DU-145 prostate is 108%; in the assay on K-562 leukemia, 114%; in the assay with MALME-3M melanoma, 107%; in the assay on MDA-MB-231 breast it was 119%; with RXF 393 renal it was 93.3%; with SF-268 CNS, 111%. Also, the growth in the assay on SF-295 CNS was 80.9%; with SF-539 CNS it was 99%; in the assay on M14 melanoma, 110%.
